Compound activity from PubChem BioAssay.
This is a sample that favours compounds with a hit; in the whole collection about 2.4% have one here.
Caspase-7 inhib – blocks human caspase-7 allosterically or competitively | recombinant caspase-7, Ac-DEVD-AFC fluorescence rate | 75,000 tested, 0.02% active | Potency, µM (top dose mostly 57.5 µM), for the others: top-dose activity change, negative = inhibition, actives largely listed as inhibitors | P55210; active means well fitted inhibition curve with a large enough effect in the main read-out, with a control signal flat, not every such curve was filed as active; inconclusive means small, poorly fitted or top-dose-only effect, or a change in a side signal; further: % of control where 0% means no effect
Casp1 inh – caspase-1 (human) inhibition, allosteric or competitive | P29466 | Caspase-1 enzyme, Ac-WEHD-AFC fluorogenic rate | Potency, µM (doses to about 57.5 µM), for inactives: top-dose activity change, negative = inhibition, usual class: inhibitors | 75,000 tested, 0.03% active;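 further: plate controls were vehicle for no effect and no substrate for full effect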
Hsp90 Hop PPI – changes Hsp90-Hop TPR2A binding signal, up or down; AID 595; Potency, µM (series often up to 57 µM), for the others: top-dose activity change, negative = inhibition; 71,000 tested, 0.44% active; AlphaScreen TPR2A-His6 binding biotin-Hsp90 C-terminal peptide; active means well fitted curve in either direction with a large enough effect; inconclusive means small, poorly fitted or top-dose-only effect, or another doubt; further: on the % scale 0 is the no-effect control and ±100 the full control effect
15-hLO inh – inhibitors of human 15-lipoxygenase (ALOX15). Potency, µM (series often up to 57.1 µM), inactives show at the highest dose activity change, negative = inhibition, hits mostly inhibitors. P16050. 74,000 tested, 1.4% active. purified 15hLO-1, xylenol orange hydroperoxide absorbance; further: on the % scale 0 is the no-effect control and ±100 the full control effect; nearly all actives have a fitted effect of over 55% in size
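Compounds were preincubated 15 min at room temperature with 40 nM purified human enzyme (25 mM Hepes pH 7.5, 0.01% Triton X-100); 50 uM arachidonic acid reacted 6 min. Fe-xylenol orange detection, 30 min, absorbance ratio 573/405 nm.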
ALOX15B inhib – blocks human 15-lipoxygenase 2 activity; AID 881; 110,000 tested, 0.56% active; Potency, µM (highest dose often 57.1 µM), for the others: at the highest dose activity change, negative = inhibition, usual class: inhibitors; O15296; purified 15hLO-2, xylenol orange hydroperoxide absorbance; further: on the % scale 0 is the no-effect control and ±100 the full control effect; nearly all actives have a fitted effect of over 60% in size
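Read-out: hydroperoxide product oxidises ferrous iron, measured as xylenol orange complex via the 573-to-405 nm absorbance ratio after 30 min. Reaction: 50 nM enzyme, 15 min compound preincubation, 45 uM arachidonic acid, 90 min RT, Hepes pH 7.5 with Triton X-100.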
Tau fil binding – binders of human tau filaments | P10636 | recombinant tau filaments, thioflavin S fluorescence, 15 h; filaments grown with octadecylsulfate alongside compound | Potency, µM (series often up to 57.1 µM), inactives show top-dose activity change, negative = inhibition | 71,000 tested, 2% active | AID 596;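 further: on the % scale 0 is the no-effect control and ±100 the full control effect; actives lower thioflavin S fluorescence by blocking filaments or displacing dye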
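Read-out: ThS fluorescence, 450 nm excitation/510 nm emission; lower signal marks blocked filament formation or displaced dye. Tau at 1 uM with 30 uM ODS, 10 uM ThS, 5 mM DTT, 100 mM NaCl, 10 mM HEPES pH 7.4; 15 h, 37 C.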
An asterisk follows results filed as active; ? = inconclusive; . = no result shown; [ ] = another dose, or the depositor's remark. Unless noted, the call rests on the fitted dose curve; in most records, active means well fitted curve in the direction sought with a large enough effect; inconclusive means small, poorly fitted or top-dose-only effect, or another doubt; inactive means no such curve, though single readings can be large; an effect the other way counts as inactive or inconclusive. Potency means the concentration at half of the fitted maximal effect.

SMILES	Caspase-7 inhib	Casp1 inh	Hsp90 Hop PPI	15-hLO inh	ALOX15B inhib	Tau fil binding
CN(C)CC(=O)c1ccc(-c2ccccc2)cc1	-2%	-1%	-5%	-26%	-6%	25µM*
COCCNc1ccnc(-c2ccccc2C)n1	-16%	-3%	-1%	13µM*	?	-12%
O=C1c2ccc(O)c(O)c2C(=O)c2c(O)ccc(O)c21	-23%	-3%	.	0.25µM*	?	.
Cc1ccccc1-c1nccc(NCc2cccs2)n1	-6%	-5%	12%	-16%	10%	-7%
COc1ccc(NC2c3ncccc3C(=O)N2Cc2ccccc2)c(OC)c1 (stereo not drawn)	-1%	2%	-14%	-29%	.	16µM*
O=C(Nc1ccc(Nc2ccccc2)cc1)c1ccc(Br)o1	-4%	-5%	-17%	-27%	-7%	16µM*
CCOC(=O)C1=NN(c2ccccc2)C(=O)/C1=C\c1ccc(N(C)C)cc1	.	.	.	.	6%	.
N#C/C(=C/c1ccc(N2CCCCCC2)o1)c1cccc(F)c1	.	.	.	.	7.9µM*	.
CC(C)c1ccc2oc(-c3cc(N)ccc3O)nc2c1	-10%	-11%	-18%[11 µM]	?	13%	3.2µM*
COc1ccc2[nH]cc(CCNc3cc(-c4ccccc4C)ncn3)c2c1	-5%	-3%	-22%	?	0%	-24%
C=CCN1CCc2c(cc(O)c(O)c2Br)[C@H](c2ccccc2)C1	1%	-1%	10µM*	?	?	-4%
Cc1ccc(-c2ccc(CCC(=O)O)n2NC(=O)c2cccs2)cc1	-1%	-1%	-2%	-18%	-16%	-2%
CC(c1ccccc1)n1cc(C(=O)NCC2COc3ccccc3O2)nn1 (stereo not drawn)	-9%	1%	-3%	2%	.	10%
CN(Cc1ccco1)c1nc(-c2ccoc2)nc2ccccc12	-8%	-7%	-8%	13µM*	-21%	-11%
CCCc1cc(C(N)=O)c(NC(=O)c2ccoc2C)s1	-8%	-14%	?	?	0%[2.29 µM]	-24%
c1ccc(-c2onc3cc4c(cc23)OCCO4)cc1	-18%	-14%	2%	13µM*	-15%	18%
CC(=O)NC1C(OCCOc2ccc(Cl)cc2Cl)OC(COC(C)=O)C(OC(C)=O)C1OC(C)=O (stereo not drawn)	.	.	.	.	-2%	.
N#C/C(=C/c1ccc(N2CCCCCC2)o1)c1ccc(F)cc1	-14%	-11%	-14%	?	.	?
Cc1ccc2nsnc2c1S(=O)(=O)N1CCN(Cc2ccc3c(c2)OCO3)CC1	0%	-2%	-10%	-12%	8%	16µM*
O=C(c1ccccc1)N1CCCC(c2nc3c(nnn3Cc3ccccc3)c(=O)[nH]2)C1 (stereo not drawn)	1%	-1%	-2%	2%	0%	10%
CC1Cc2ccccc2N1Cc1nc2scc(-c3cccs3)c2c(=O)[nH]1 (stereo not drawn)	-2%	-3%	-5%	-20%	?	13µM*
O=C(O)CCCN1CCCCC1	0%[11.5 µM]	-6%[11.5 µM]	0%[11 µM]	1%[11.4 µM]	0%[11.4 µM]	11%[11.4 µM]
COc1cc(-c2cn(S(=O)(=O)c3cccc4nsnc34)nc2N)cc(OC)c1OC	.	.	.	.	-9%	.
N#Cc1c(NC(=O)c2ccncc2)sc2c1CCC2	-9%	-3%	-19%	?	-9%	16µM*
O=C(CSc1nnc(CNC(=O)c2cccs2)o1)c1ccc(Cl)cc1	-2%	-1%	-1%	-8%	-12%	3%
CCOc1c(C#N)c(C#N)c2nc(C)cc(C)n12	1%	1%	-7%	-7%	-6%	5%
Cc1ccc(-n2c(Cc3cccn3C)nnc2SCC(=O)Nc2ccc3c(c2)OCO3)cc1	-11%	-6%	-11%	-21%	-8%	10%
Fc1ccc([C@H]2CCNC[C@H]2COc2ccc3c(c2)OCO3)cc1	1%	-3%	-7%	-29%[25.6 µM]	28%	32µM*
CCCc1cc(C(=O)NNC(=S)NCc2ccccc2)cs1	.	.	.	.	14%	.
